# Assay results taken from PubChem BioAssay AID488838 (National Center for Advancing Translational Sciences (NCATS), 2010).
# Results filed as inconclusive are left out. The source made the active and inactive calls. Calls come from the whole dose curve; as a rule, active = well fitted inhibition curve with a large enough effect; inconclusive = small, poorly fitted or top-dose-only effect; inactive = flat fitted curve, though single readings scatter.
# Target: Luciferin 4-monooxygenase (Photinus pyralis) (UniProt P08659)
# Assay: Counterscreen Assay for Enhancers of SMN2 Splice Variant Expression: Interaction with Luciferase Reporter for Further Probe SAR
# Settings: purified firefly luciferase, luminescence, 5 min; series mostly up to 57.5 µM; activity change, negative = inhibition: at the top concentration
# Text: NIH Chemical Genomics Center [NCGC] NIH Molecular Libraries Probe Production centers Network [MLPCN] MLPCN Grant: R03 MH084179-01 Assay Submitter (PI): Elliot Androphy NCGC Assay Overview: Spinal muscular atrophy (SMA) is caused by insufficient levels of the survival motor neuron protein SMN. The SMN locus on chromosome 5q13 contains two inverted copies of SMN called SMN1 and SMN2 which are 99% identical at the amino acid level. SMN1 is a fully functional protein and SMN2 skips exon 7 90% of the time. Skipping of exon 7 produces non-functional protein product. 10% of the SMN2 protein includes exon 7 and is fully functional. In the SMA disease state, mutations in the SMN1 locus are the cause of the disease state. Because only 10% of SMN2 is of the fully functional form, it is not sufficient to overcome the deficiency produced by the loss of the SMN1 product. A therapy that either increases the amount of SMN2 product made increases the inclusion of exon 7 has been proposed for the treatment of SMA. We have designed an assay to identify small molecules that can increase the amount of functional SMN2 product by appending a luciferase reporter gene after the native SMN2 gene, such that inclusion of exon 7 in the expressed product places the luciferase sequence in frame, thus generating functional luciferase enzyme. One potential source of false positives in the primary screening assay is stabilization of the reporter luciferase via direct binding. This assay attempts to identify such compounds by screening directly for luciferase activity in the absence of the cellular system.
# NCGC Assay Protocol Summary: The primary screen utilizes a luciferase reporter gene assay, combining the promoter and splicing based cassettes in tandem with the major portion of the native SMN1 cDNA, and then transfected into HEK293 cells. Compounds that modulate luciferase signal presumably modulate expression of […]. In this assay, we utilize purified firefly luciferase in lieu of a cellular reporter to identify compounds interacting directly with luciferase in the primary screen. Sequence, Parameter, Value, Description (1) Reagent, 2.5 uL, Enzyme in buffer (note A) (2) Compound, 23 nL, From stock solutions (3) Time, 5 minutes, Room temp (4) Reagent#2.5 ul, Luciferase detection reagent (note B) (5) Detector, 1 sec integrate, Luminescent read on Viewlux (note C) Sigma enzyme (1 mg) considered to be MW 61,000 diluted in 357 ul assay buffer to 50 uM stock. A - Enzyme and buffer consists of 50 mM Tris-acetate pH 7.6, 10 mM Mg acetate 0.05% BSA, 0.01% Tween and 5 nM firefly luciferase B - Detection reagent = britelite plus diluted 1:10 in PBS C - Viewlux settings were 1 second integration medium sensitivity Keywords: Spinal muscular atrophy, SMA, SMN2, high throughput screening, MLSMR, MLPCN, NIH Roadmap, qHTS and NCGC
# Sequence of Luciferin 4-monooxygenase (Photinus pyralis) (P08659 whole entry, looked up, canonical isoform): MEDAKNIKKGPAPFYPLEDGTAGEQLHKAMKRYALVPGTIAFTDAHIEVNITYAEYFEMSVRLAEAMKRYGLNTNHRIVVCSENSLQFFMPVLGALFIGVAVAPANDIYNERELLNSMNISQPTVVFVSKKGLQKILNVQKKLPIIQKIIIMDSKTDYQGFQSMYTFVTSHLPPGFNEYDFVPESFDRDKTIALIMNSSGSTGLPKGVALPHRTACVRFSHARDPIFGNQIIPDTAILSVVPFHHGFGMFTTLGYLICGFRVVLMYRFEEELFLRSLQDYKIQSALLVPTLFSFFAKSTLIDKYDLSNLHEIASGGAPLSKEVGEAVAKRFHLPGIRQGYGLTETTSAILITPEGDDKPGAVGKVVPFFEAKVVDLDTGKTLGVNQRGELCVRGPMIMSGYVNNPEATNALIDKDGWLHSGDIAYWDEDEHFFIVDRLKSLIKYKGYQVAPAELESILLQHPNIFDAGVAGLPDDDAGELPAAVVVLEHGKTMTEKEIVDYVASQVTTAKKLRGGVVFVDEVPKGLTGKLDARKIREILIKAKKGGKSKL
SMILES,Potency,"activity change, negative = inhibition"
NC(=O)C1CCN(c2nc(-c3cccc(Br)c3)cs2)CC1,31.8 µM (active),
NC(=O)C1CCN(c2nc(-c3ccccc3Cl)cs2)CC1,,-28.1% (inactive)
CC(=O)Nc1ccc(-c2csc(N3CCC(C(N)=O)CC3)n2)cc1,,-14% (inactive)
CN(C)c1cccc(-c2cnc(N3CCC(c4ncc[nH]4)CC3)s2)c1,20.1 µM (active),
O=C(c1ccccc1)N1CCN(c2nc(-c3ccc(Br)cc3)cs2)CC1,,-22.2% (inactive)
c1c[nH]c(C2CCN(c3ncc(-c4ccc5c(c4)OCCCO5)s3)CC2)n1,10.1 µM (active),
NC(=O)C1CCN(c2ncc(-c3ccc4c(c3)OCCO4)s2)CC1,5.05 µM (active),
Nc1nc(N)c2c(OCC3CCN(Cc4ccccc4F)CC3)cccc2n1,,-16.4% (inactive)
CC(C)(C)OC(=O)NC1CCN(c2nc(-c3ccc(Br)cc3)cs2)CC1,,-14.5% (inactive)
N#Cc1ccccc1-c1csc(N2CCC(C(N)=O)CC2)n1,,-25.4% (inactive)
NC(=O)C1CCN(c2ncc(-c3ccc(Br)cc3)s2)CC1,4.01 µM (active),
Brc1ccc(-c2csc(N3CCNCC3)n2)cc1,,-8.89% (inactive)
NC(=O)C1CCN(c2nccc(-c3ccc(Br)cc3)n2)CC1,25.3 µM (active),
CN(C)c1cccc(-c2ncnc(N3CCC(C(N)=O)CC3)n2)c1,,-22.2% (inactive)
O=C(O)C1CCN(c2nc(-c3ccc(Br)cc3)cs2)CC1,1.42 µM (active),
CC(C)Oc1cccc(-c2ccnc(N3CCC(C(N)=O)CC3)n2)c1,10.1 µM (active),
NC(=O)C1CCN(c2nc(-c3ccc4c(c3)OCCCO4)cs2)CC1,0.897 µM (active),
CC(=O)C1CCN(c2ncc(-c3cccc(N(C)C)c3)s2)CC1,5.05 µM (active),
NC(=O)C1CCN(c2nc(-c3cccc4sc5ccccc5c34)cs2)CC1,31.8 µM (active),
Brc1ccc(-c2csc(N3CCC(c4nn[nH]n4)CC3)n2)cc1,16 µM (active),

SMILES,Potency,"activity change, negative = inhibition"
CN(C)C(=O)C1CCN(c2nc(-c3ccc(Br)cc3)cs2)CC1,8 µM (active),
NC(=O)C1CCN(c2ncc(Br)cn2)CC1,,-12.9% (inactive)
NC(=O)C1CCN(c2nc(-c3ccc4c(c3)OCO4)cs2)CC1,28.4 µM (active),
COc1cccc(-c2csc(N3CCC(C(N)=O)CC3)n2)c1,25.3 µM (active),
Cc1cnc(N2CCC(C(N)=O)CC2)nc1-c1cccc(N(C)C)c1,,-6.67% (inactive)
O=C(c1ccco1)N1CCN(c2nc(-c3ccc(Br)cc3)cs2)CC1,,-11.1% (inactive)
COc1ccccc1-c1csc(N2CCC(C(N)=O)CC2)n1,,-21.1% (inactive)
NC(=O)C1CCN(c2nc(-c3cccc(C(F)(F)F)c3)cs2)CC1,,-27.4% (inactive)
CCOc1ccc(-c2csc(N3CCC(C(N)=O)CC3)n2)cc1,,-29.5% (inactive)
CS(=O)(=O)N1CCN(c2nc(-c3ccc(Br)cc3)cs2)CC1,,-14.8% (inactive)
O=C(C1CCN(c2nc(-c3ccc(Br)cc3)cs2)CC1)N1CCNCC1,,9.84% (inactive)
CS(=O)(=O)c1ccc(-c2csc(N3CCC(C(N)=O)CC3)n2)cc1,,-17.5% (inactive)
NC(=O)C1CCN(c2nc(-c3ccc(C(F)(F)F)cc3)cs2)CC1,20.1 µM (active),
NC1CCN(c2nc(-c3ccc(Br)cc3)cs2)CC1,2.01 µM (active),
NC(=O)C1CCN(c2ncc(-c3ccc4c(c3)OC(F)(F)O4)s2)CC1,16 µM (active),
NC(=O)C1CCN(c2nccc(Cl)n2)CC1,,-14.5% (inactive)
COc1ccc(-c2cnc(N3CCC(C(N)=O)CC3)s2)cc1OC,,-15.6% (inactive)
NC(=O)C1CCN(c2nnc(-c3ccc(Br)cc3)s2)CC1,,-22.2% (inactive)
NC(=O)C1CCN(c2ncc(-c3ccc4c(c3)OCCCO4)s2)CC1,2.84 µM (active),
CN(C)c1cccc(-c2nccc(N3CCC(C(N)=O)CC3)n2)c1,,-19.7% (inactive)
